Viability data for 66 molecules are collected here from PubChem BioAssay AID598 (SRMLSC, 2007).

Molecules are shown by their SMILES. Hit rate of the full screen: of about 85,000 compounds, about 5,100 (6%) were called active. What follows is part of a selection rich in actives, with near analogues and random picks from the rest. Unmarked numbers belong to inactive results.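 The calls were made as follows: active = viability at or below 40%; inactive = viability above 40%.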

A short description of this test: H69AR cell viability reduction – human, 86K library, primary screen (AID 598).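 Also: multidrug resistant small cell line overexpressing MRP-1 efflux transporter; 100% = mean luminescence of untreated control wells.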 Conditions: H69AR lung tumor viability, ATP luminescence, 72 h; at 10 µM; stronger effect = lower value.
In the case of `O=c1c2ccccc2nc(CSc2nnnn2-c2ccccc2)n1-c1ccccc1`, the viability is 15.1% (active).

For `CC1CN(S(=O)(=O)c2ccccc2)C(C)CN1S(=O)(=O)c1ccccc1` (stereo unspecified), the viability was 101%.

For `CN1CCN(CCCNC(=O)c2cc3c(=O)oc4ccccc4c3s2)CC1`, the viability is 87.3%.

As to `Cc1noc(/C=C/c2ccco2)c1S(=O)(=O)N1CCC(C(=O)N2CCc3ccccc32)CC1`, the viability was 81.4%.

Regarding `COc1cc(C(=O)N(Cc2ccc(N(C)C)cc2)C2CCS(=O)(=O)C2)cc(OC)c1OC` (stereo unspecified), the viability was 80.1%.

For the molecule `CC1=CC(C)(C)NC(=S)N1c1ccccc1`, the viability is 98.5%.

With `C=CCn1c(N)c(C(=O)OCC(C)C)c2nc3ccccc3nc21`, the viability was 93.2%.

Take `S=C1NC(c2ccccc2)=NCN1c1ccc(Br)cc1`: the viability was 88.9%.

For `O=C(Nc1ccccc1C(=O)NCCCn1ccnc1)c1ccc(Cl)cc1Cl`, the viability was 75.6%.

Take `CSc1nc(N)c(C#N)c(-c2ccccc2Cl)c1C#N`: the viability was 21.8% (active).

With `CC(=O)c1ccc(S(=O)(=O)N2CCN(c3nc4c(C)c(C)ccc4cc3C#N)CC2)cc1`, the viability was 36% (active).

With `CCc1ccc(CNC(=O)CCc2nc(-c3cccs3)no2)cc1`, the viability is 98.2%.

As for `CCCn1c(C(Cc2ccccc2)NC(=O)COC)nc2ccccc21` (stereo unspecified), the viability was 92.9%.

As for `CCOC(=O)N1CCN(C(=O)c2ccc3c(c2)N(Cc2ccc(C)cc2)CCS3)CC1`, the viability was 30.8% (active).

For `O=C(/C=C/c1ccc(Cl)cc1Cl)c1cccnc1`, the viability is 0.85% (active).

Regarding `COC(=O)Nc1ncc(CN2CCCCC2)s1`, the viability was 92.5%.

As for `Cc1cc(C)cc(N(CC(=O)Nc2c(C)n(C)n(-c3ccccc3)c2=O)S(C)(=O)=O)c1`, the viability was 93.1%.

Turning to `O=C(Nc1ccc(-c2nnc(-c3ccccc3)o2)cc1)c1ccc(Br)o1`, the viability was 39.8% (active).

Take `CCNCCC(=O)N1c2ccccc2Sc2ccc(NC(=O)OCC)cc21`: the viability is 78.6%.

Turning to `O=C(O)CSCC(=O)Nc1cccc(C(F)(F)F)c1`, the viability is 96.6%.

Take `COC(=O)NC1(C(F)(F)F)NC(=O)N(C2CCCCC2)C1=O` (stereo unspecified): the viability is 103%.

In the case of `COc1ccccc1C(=O)N1CC2(C)CC1CC(C)(C)C2` (stereo unspecified), the viability was 84.2%.

Take `CCc1c(O)cc2n(c1=O)-c1ccccc1C2(C)C`: the viability is 91.5%.

On to `O=S(=O)(O)c1nc2ccccc2n1Cc1ccc(Cl)cc1`, for which the viability is 86.1%.

As to `Cc1c(-c2ccccc2)nc(N)c(C#N)c1-c1cccs1`, the viability was 77%.

In the case of `O=C(CSc1c2c(nc3ccc(Cl)cc13)CCCC2)NCc1ccco1`, the viability is 7.34% (active).

In the case of `CC1Cc2ccccc2N1C(=O)c1cc2sccc2n1Cc1ccccc1` (stereo unspecified), the viability is 90.3%.

For the molecule `COc1ccc(NC(=O)CCN2CCCC2)c(OC)c1`, the viability was 94.6%.

Take `COc1ccc2oc(=O)c(C(=O)N3CCN(c4ccccc4F)CC3)cc2c1`: the viability was 108%.

Regarding `COc1ccc(-c2nnc(SCC(=O)c3ccc4c(c3)OCCO4)o2)cc1`, the viability is 102%.

Take `COCCNC(=O)Cn1cc(C(=O)c2cccs2)c2ccccc21`: the viability is 88.3%.

For the molecule `CCCCn1c(SCc2ncc(-c3ccccc3)o2)nc2cc(S(N)(=O)=O)ccc21`, the viability is 14% (active).

In the case of `COc1ccc(Nc2cc(=O)oc3ccccc23)cc1`, the viability was 18.4% (active).

As for `CC(=O)c1ccc2c(c1)c1ccccc1n2CC(C)C`, the viability was 73.2%.

Take `COc1cccc(N=c2oc3c(C)ncc(CO)c3cc2C(N)=O)c1`: the viability was 68%.

With `Cc1cc(NC(=O)CSc2nnc(-c3ccc(Cl)s3)o2)no1`, the viability is 96.5%.

Turning to `O=C(NCCc1ccccc1)c1ccc(OCCOc2ccccc2)cc1`, the viability is 87.8%.

For the molecule `O=C(COC(=O)c1ccc(Oc2ccccc2)cc1)Nc1nnc(-c2ccccc2)o1`, the viability is 58.7%.

For the molecule `CC(C)(C)c1ccc(NC(=O)NCc2ccco2)cc1`, the viability is 39.5% (active).

On to `O=C(NCCSCc1ccccc1)c1ccc(Cl)c(S(=O)(=O)N2CCOCC2)c1`, for which the viability was 72.6%.

`Cc1cccc(NC(=O)N(Cc2cc3cc(C)cc(C)c3[nH]c2=O)CC2COCCO2)c1` (stereo unspecified): the viability is 47%.

Consider `CC(Sc1nc2ccccc2c(=O)n1Cc1ccco1)C(=O)c1ccccc1` (stereo unspecified), for which the viability was 77.2%.

Consider `CSc1nc2ccc(S(=O)(=O)N3CCc4ccccc43)cc2s1`, for which the viability is 64.1%.

Turning to `COC(=O)c1cccc(N(C(=O)c2ccco2)C(C(=O)NC2CCCC2)c2ccco2)c1` (stereo unspecified), the viability is 32.4% (active).

Take `COCCn1c(SCc2nnc(-c3ccc(OC)c(OC)c3)o2)nc2sc3c(c2c1=O)CCC3`: the viability is 51.5%.

As to `Cc1cccc(-n2ncc3c(N4CCc5ccccc54)ncnc32)c1`, the viability is 33.3% (active).

For the molecule `Fc1ccc(-n2c(Cc3ccccc3)nnc2SCc2nc(-c3ccc(Cl)cc3)no2)cc1`, the viability was 90.9%.

For the molecule `CCCCOc1ccc(N(CC(=O)NCC2CCCO2)C(=O)CCC(=O)Nc2cc(C)ccn2)cc1` (stereo unspecified), the viability is 102%.

Regarding `CCOC(=O)N1CCN(C(=O)COc2ccc(Br)cc2)CC1`, the viability was 104%.

As for `CCOc1ccc(S(=O)(=O)NCC2CCCO2)cc1` (stereo unspecified), the viability was 97%.

For the molecule `CCN1CCN(c2c(Cl)cccc2NC(=O)c2ccc(Br)o2)CC1`, the viability is 90.5%.

For the molecule `CCN1CCN(Cc2c(O)ccc3c(=O)c(-c4ccc(OC)c(OC)c4)c(C(F)(F)F)oc23)CC1`, the viability was 104%.

`Cc1ccc(-c2csc(SCC(=O)Nc3cc(C)on3)n2)cc1`: the viability was 87.9%.

For the molecule `COc1ccc(OC)c(C(=O)c2ccc(C(=O)O)cc2)c1`, the viability was 99.1%.

With `CCN(CC)S(=O)(=O)c1ccc2c3c(cccc13)C(=O)S2`, the viability is 69%.

With `O=C(c1cccc(F)c1)N1CCC(O)(c2cccnc2)CC1`, the viability is 88.1%.

Turning to `Clc1ccc(C2CC(c3cccs3)n3ncnc3N2)cc1Cl` (stereo unspecified), the viability is 35.8% (active).

Turning to `CC1CCc2sc3nc(N4CCN(CCO)CC4)n4ncnc4c3c2C1` (stereo unspecified), the viability is 33.1% (active).

For the molecule `CCOc1cccc(-c2nnc3sc(COc4ccc(OC)cc4)nn23)c1`, the viability was 51.3%.

`Cc1ccc(-c2cnc(NC(=O)CCC(=O)N(C)Cc3ccccc3)n2C)cc1`: the viability was 100%.

In the case of `CC1(C)OC(=O)N2CCc3ccccc3C21C` (stereo unspecified), the viability was 91.6%.

As to `Cc1cc(C(=O)OCC(=O)NCc2ccco2)c(C)n1-c1ccccc1`, the viability was 29.6% (active).

On to `CC(=O)C1=C(C)NC(=O)NC1c1cc(Br)ccc1OCC#N` (stereo unspecified), for which the viability was 97.1%.

Regarding `Cc1cc(NC(=O)CS(=O)(=O)c2cn(C)c3ccccc23)no1`, the viability is 78.6%.

Take `Cc1cc(S(=O)(=O)NC2CCCCC2)ccc1OCC(=O)NCc1cccnc1`: the viability is 107%.

Take `Cc1ccc(-c2nc3c(cnn3-c3ccccc3)c(=O)o2)cc1`: the viability is 79.6%.
